In the library only some 21% were active in any assay of this set; here they are far more common.
TDP1 cell CPT: growth inhibition of DT40 Tdp1-/-;hTDP1 cells with camptothecin (screen for TDP1 inhibitors); Potency, µM (top dose mostly 46.2 µM), usual class: inhibitors; AID 686979; 420,000 tested, 12% active; chicken DT40 Tdp1-/-;hTDP1 cells + 20 nM CPT, ATP luminescence, 48 h; note: nearly all actives have a fitted effect of over 55% in size
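Chicken DT40 Tdp1-/- cells stably complemented with human TDP1 were seeded at 400 cells/well in medium containing 20 nM camptothecin, exposed to pin-transferred compounds, and grown at 37 °C for at least 48 hr. Viability was read as ATP luminescence.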
IL-1B inflam inh: inflammasome signaling inhibition, IL-1 beta readout. THP-1 LPS/ATP IL-1B secretion, AlphaLISA, 16 h; stronger effect = lower value. activity change, % at 57.5 µM. 360,000 tested, 4.7% active. AID 743279; in the data active = activity change below about -50%; inconclusive = mostly about -30% to -49%
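THP-1 cells pretreated 1 hr with compounds (up to 57.5 uM final), then stimulated with LPS (250 ng/mL final) plus ATP (1.25 mM final); secreted IL-1B measured by AlphaLISA after 16 hr, decreased signal indicating inhibition.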
ClpP mod: qHTS Assay for Activators of ClpP. AID 651965, 2013. 340,000 tested, 1.9% active. Potency, µM (titrated, usually from 57.5 µM). purified B. subtilis ClpP, FRET peptide cleavage, 20 min; active = well fitted falling curve with a large enough effect; inconclusive = small, poorly fitted or top-dose-only effect; inactive = no such curve, though single readings can be large or run the other way; note: the source files actives as falling curves though it sought activators and does not explain the sign; nearly all actives have a fitted effect of over 65% in size
Target sequence (P80244 whole entry, looked up): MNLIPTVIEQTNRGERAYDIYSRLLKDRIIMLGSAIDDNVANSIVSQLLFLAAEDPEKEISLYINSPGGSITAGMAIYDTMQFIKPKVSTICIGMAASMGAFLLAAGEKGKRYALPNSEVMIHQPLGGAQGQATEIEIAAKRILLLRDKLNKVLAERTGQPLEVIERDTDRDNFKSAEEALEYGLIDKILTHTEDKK
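FRET quenching reversal measured ClpP activation: 10 microg/mL B. subtilis ClpP at pH 8 with the FRET-FV decapeptide, read at 430 nm after 320 nm excitation. The 20-min minus 0-min signal was scaled between DMSO/no-enzyme wells and ADEP (5.8 microM final).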
TDP1 cell noCPT: qHTS for Inhibitors of human tyrosyl-DNA phosphodiesterase 1 (TDP1): qHTS in cells in absence of CPT; DT40 Tdp1-/- hTDP1 cells, no CPT, ATP luminescence, 48 h; Potency, µM (titrated, usually from 46.2 µM), usual class: inhibitors; 420,000 tested, 15% active; AID 686978, 2013; note: nearly all actives have a fitted effect of over 55% in size
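A cellular qHTS used chicken DT40 cells lacking endogenous Tdp1 but carrying stably transfected human TDP1. Compounds were applied without camptothecin, and cell growth kinetics were judged by ATP-dependent luminescence after ≥48 hr.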
DRD3 antagonist: D3 dopamine receptor (human) antagonism; D3R cells, DiscoveRx beta-arrestin luminescence, antagonist mode; stronger effect = lower value; P35462; max response, negative = inhibition, %; 360,000 tested, 2.5% active; in the data active = max response below about -50%; inconclusive = no clear call, values can overlap the other calls
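Cells expressing the human receptor were seeded at 1500 cells/well, incubated overnight at 37 degrees C in 5% CO2, then exposed to library compounds with dopamine controls for 90 minutes at 37 degrees C before luminescent detection.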
DRD3 agonist: agonists of human D3 dopamine receptor; D3R DiscoveRx beta-arrestin cells, luminescence, 90 min; max activation, %; 410,000 tested, 0.58% active; in the data active = max activation above about 30%
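Agonist mode: compounds and dopamine controls were applied to plated cells for 90 min at 37 degrees C after an overnight attachment at 1500 cells/well. Luminescent read-out followed 30 - 60 minutes at room temperature with DiscoveRx detection reagent.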
ClpP inh valid: validation of B. subtilis ClpP protease hits (inhibitors); Potency, µM (doses to about 57.5 µM), most hits filed as inhibitors; 470 tested, 40% active; purified B. subtilis ClpP, FRET-FV substrate cleavage, 20 min; shares compounds with ClpP mod; AID 743245; note: nearly all actives have a fitted effect of over 70% in size
Of the large screens only hits and unclear results are named; the others gave an inactive call (follow-up assays come after a bar, where shown). Unless noted, calls come from the whole dose curve; as a rule, active = well fitted inhibition curve with a large enough effect; inconclusive = small, poorly fitted or top-dose-only effect; inactive = flat fitted curve, though single readings scatter.

Cc1ccc(-c2nc3cc(C(C)C)ccc3o2)cc1NC(=O)c1cc2ccccc2o1	TDP1 cell CPT inconclusive, ClpP mod inconclusive, TDP1 cell noCPT inconclusive (no result: IL-1B inflam inh, DRD3 antagonist) | ClpP inh valid 30.6µM
O=c1oc2cc(OCc3ccc(F)cc3F)ccc2cc1-c1ccccn1	ClpP mod 3.16µM | ClpP inh valid 9.68µM
NC(=O)c1ccsc1NC(=O)COC(=O)CNC(=O)c1ccc(Cl)cc1	ClpP mod inconclusive
O=C(c1ccncc1)N1CCN(S(=O)(=O)c2cccc(Cl)c2)CC1	ClpP mod 3.16µM | ClpP inh valid inactive
CCN(CC(=O)Nc1c(F)cccc1F)C(=O)Cc1csc(-c2ccc(OC)c(OC)c2)n1	ClpP mod 3.16µM | ClpP inh valid 12.2µM
CCCCNC(=O)C1c2ccccc2OCC(=O)N1CC(F)(F)F (centres undefined)	none
C#CCNC(=O)C1=C[C@@H](c2ccc(C#C)cc2)[C@H](CCCO)[C@@H](OCC)O1	none
CCCn1c(=O)c2c(C(F)(F)F)cc(-c3ccco3)nc2n(CCC)c1=O	ClpP mod 1.78µM | ClpP inh valid 6.85µM
CNC(=O)c1cc(S(=O)(=O)N2CC(C)OC(C)C2)ccc1N1CCOCC1 (centres undefined)	TDP1 cell noCPT inconclusive | ClpP inh valid inactive
CCOc1cc(C2NC(=O)N(C)C(C)=C2C(=O)OC)cc(Br)c1O (centres undefined)	none
O=C1NC(c2ccco2)Nc2ccccc21 (centres undefined)	ClpP mod 10µM | ClpP inh valid 24.3µM
CCCc1cc(=O)n2c(nc3ccccc32)[nH]1	TDP1 cell CPT inconclusive, ClpP mod 7.08µM, TDP1 cell noCPT inconclusive, DRD3 antagonist inconclusive | ClpP inh valid 13.7µM
COc1cccc(N2CCN(Cc3cccnc3)CC2)c1	DRD3 antagonist inconclusive
O=S(=O)(c1ccc2c(Cl)cccc2c1)N1CCN(c2nc(-c3cccs3)nc3ccccc23)CC1	ClpP mod 4.47µM (no result: IL-1B inflam inh, DRD3 antagonist, DRD3 agonist) | ClpP inh valid 21.7µM
O=C(C(Cc1ccccc1)n1cccc1)N1CCc2ccccc21 (centres undefined)	TDP1 cell CPT inconclusive, TDP1 cell noCPT inconclusive
Cc1nc2c(Br)c(C)nn2c2c1CCC2	TDP1 cell CPT inconclusive
O=S(=O)(c1ccc2c(c1)CCCC2)N1CCN(c2nc(-c3cccs3)nc3ccccc23)CC1	TDP1 cell CPT inconclusive, ClpP mod 8.91µM, TDP1 cell noCPT inconclusive (no result: IL-1B inflam inh, DRD3 antagonist, DRD3 agonist) | ClpP inh valid 24.3µM
O=C(NCCc1ccncc1)c1cnn(-c2ncc3c(n2)-c2ccccc2CCC3)c1C1CC1	TDP1 cell noCPT inconclusive (no result: IL-1B inflam inh, ClpP mod, DRD3 antagonist, DRD3 agonist)
CCOc1ccc(CNC(=O)c2cc3oc4ccccc4c3n2C)cc1	TDP1 cell CPT inconclusive, IL-1B inflam inh inconclusive, ClpP mod 6.31µM, TDP1 cell noCPT inconclusive | ClpP inh valid inactive
Cc1nn(-c2ccccn2)c2c1-c1nc(N)ncc1CC2	TDP1 cell CPT inconclusive, ClpP mod 10µM, TDP1 cell noCPT inconclusive | ClpP inh valid 17.2µM
Cc1ccc(-c2cn3c(n2)sc2cc(C(=O)NCc4cccs4)ccc23)cc1	TDP1 cell CPT 14.6µM, ClpP mod 7.08µM, TDP1 cell noCPT 20.6µM (no result: IL-1B inflam inh, DRD3 antagonist) | ClpP inh valid 27.3µM
CC(CS(=O)(=O)c1ccc2c(c1)NC(=O)CS2)C(=O)NCc1ccccc1Cl (centres undefined)	TDP1 cell CPT inconclusive
CC1=C(C)CC(C(=O)Nc2ccc(C(=O)N3CCOCC3)cc2)C(C(=O)O)C1 (centres undefined)	none (no result: ClpP mod)
COCCN1C(=O)CSCC1(C)C(=O)Nc1ccc2c(c1)OCCO2 (centres undefined)	none
O=C1c2ccc3c4c(ccc(c24)C(=O)N1c1cccc(O)c1)CC3	TDP1 cell noCPT inconclusive (no result: ClpP mod)
